Source: PubChem
The list is not random: actives were taken first. Their share in the collection is about 3.5%.
FBW7 act: activators of human E3 ligase FBW7. Q969H0. AlphaScreen FBW7–phospho-cyclin E peptide binding, activator screen. normalized activity (activation), % at 26.1 µM. actives 0.13% (n = 650,000). AID 1259310; in the data active = normalized activity above about 1.9%;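 also: purified mutant Fbw7 with reduced substrate affinity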
TEAD-YAP inh: TEAD-YAP interaction inhibition; AID 1259422; actives 1.4% (n = 640,000); HEK-TIYL cells, TEAD-Gal4/YAP UAS-luciferase luminescence; inhibition, % at 9.12 µM; in the data active = inhibition above about 32%
MITF primary: human MITF inhibition, primary screen; O75030; AlphaScreen MITF homodimerization, bead proximity signal; inhibition, % at 2.6 µM; actives 0.91% (n = 650,000); AID 1259374; in the data active = inhibition above about 50%
GPR151 activ: activators of human GPR151; Q8TDV0; PathHunter beta-arrestin GPR151 cells, luminescence; actives 1% (n = 650,000); activation, % at 11.2 µM; in the data active = activation above about 4.9%
Target sequence (Q8TDV0 whole entry, looked up): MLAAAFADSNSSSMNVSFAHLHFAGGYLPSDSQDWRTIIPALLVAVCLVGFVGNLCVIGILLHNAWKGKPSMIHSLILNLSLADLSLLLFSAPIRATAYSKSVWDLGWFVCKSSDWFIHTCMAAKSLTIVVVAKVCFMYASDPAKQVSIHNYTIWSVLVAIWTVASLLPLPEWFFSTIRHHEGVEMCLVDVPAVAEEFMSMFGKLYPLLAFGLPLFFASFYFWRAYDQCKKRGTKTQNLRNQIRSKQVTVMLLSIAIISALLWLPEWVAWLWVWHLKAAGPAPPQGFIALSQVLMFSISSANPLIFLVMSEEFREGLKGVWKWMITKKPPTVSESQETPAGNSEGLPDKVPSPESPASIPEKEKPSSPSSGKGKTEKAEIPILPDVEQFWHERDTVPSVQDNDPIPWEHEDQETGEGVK
Of the large screens only hits and unclear results are named; the others gave an inactive call.

O=C(Nc1cccc(N=Cc2cc([N+](=O)[O-])cc([N+](=O)[O-])c2O)c1)c1ccco1	none
COC(=O)c1cc2cccc(OC)c2oc1=O	none
OCCNc1nc(-c2cccs2)nc2c1ncn2-c1ccsc1	TEAD-YAP inh 67
Cc1cccc(-c2noc(-c3ccc(C(C)(C)C)cc3)n2)c1	TEAD-YAP inh 48.7
O=C(O)CCCN1C(=O)/C(=C\c2ccccn2)SC1=S	TEAD-YAP inh 87
O=C(COc1cccc2ccccc12)Nc1ccncc1	TEAD-YAP inh 40
COc1ccc(C(=O)c2ccc(Br)c([N+](=O)[O-])c2)cc1C	TEAD-YAP inh 65
Cc1ccc(C(=O)Nc2noc3ccccc23)cc1	TEAD-YAP inh 76
CC1=NN(c2ccc(C)cc2)C(=O)/C1=C\N(C)C	none
O=C(Oc1ccc(-c2ccccc2)cc1)c1cccc2c1NC(C(=O)O)C1CC=CC21 (stereo unspecified)	MITF primary 51
Cc1ccc(-c2ncn(-c3ccc(Nc4ncc(F)c(-c5cnn(C)c5)n4)cc3)n2)cn1	TEAD-YAP inh 46
O=C1OC(c2ccc(Cl)cc2)=N/C1=C\c1ccc(OCc2ccccc2)cc1	none
CCN(CC)c1ccc(/C=N/Nc2ccccc2[N+](=O)[O-])c(O)c1	TEAD-YAP inh 40
CCc1c(C)nc(NC2CCN(C(=O)C3(c4ccc(OC)cc4)CC3)CC2)[nH]c1=O	none
O=C(O)C1CC(O)CN1S(=O)(=O)c1ccccc1[N+](=O)[O-] (stereo unspecified)	none
Brc1ccc(/C=N/n2cnnc2)cc1	none
OC[C@@H]1CCCN1c1ccnc2c(-c3ccc(F)cc3)cnn12	TEAD-YAP inh 74.1
COc1ccc(NC(=O)COC(=O)CC2CCCCC2)c([N+](=O)[O-])c1	none
O=C(O)c1ccccc1NCc1ccc(Cl)c([N+](=O)[O-])c1	none
CC(=O)Nc1ccc(Nc2nc(Nc3ccccn3)nc3c2ncn3-c2ccsc2)cc1	TEAD-YAP inh 45
COc1cccc(-c2nnc(SCC(=O)Nc3cc(Cl)ccc3OC)n2-n2cccc2)c1	TEAD-YAP inh 52.0
Cc1cccn2c(=O)c(/C=C3\SC(=S)N(C)C3=O)c(N3CCN(CCO)CC3)nc12	none
Cc1ccc(C)c(Cc2c(C)nc3nc(SCc4c(F)cccc4Cl)nn3c2C)c1	none
CCOc1cc2c(cc1OCC)C1C(C(=O)N(CC)CC)c3ccccc3C(=O)N1CC2 (stereo unspecified)	TEAD-YAP inh 32
Cn1c2ccncc2c2cc([N+](=O)[O-])ccc21	TEAD-YAP inh 76.4
COc1cccc(C(=O)/C=C\Nc2ccc3c(c2)OCO3)c1	TEAD-YAP inh 85.4
CCOC(=O)c1c(NC(=O)/C(C#N)=C/c2cccnc2)sc(C)c1C	FBW7 act 2.0
COc1ccc(/C=N/n2ncnc2SC)cc1OC	none
Cc1nc(C(=O)N2CCCC(c3nc(-c4ccncc4)ncc3-c3ccccc3)C2)cs1 (stereo unspecified)	TEAD-YAP inh 54
CN(C)S(=O)(=O)c1ccc2c(c1)CCN2C(=O)c1ccc(C(C)(C)C)cc1	none
CCC1(O)CC2CN(CCc3c([nH]c4ccccc34)[C@@](C(=O)OC)(c3cc4c(cc3OC)N(C)C3[C@]45CCN4CC=C[C@@](CC)([C@@H](OC(C)=O)[C@]3(O)C(=O)OC)[C@H]45)C2)C1 (stereo partly specified)	TEAD-YAP inh 70
CC(C)(C)c1ccc(/C=C/C(=O)Nc2ccccn2)cc1	TEAD-YAP inh 70
O=C(NCCN1CCOCC1)c1ccc2nc(NCCN3CCOCC3)sc2c1	none
Cc1ccc(S(=O)(=O)Nc2ccccc2/C=N/n2cnnc2)cc1	TEAD-YAP inh 51
CCOCc1nnc(NC(=O)Cc2ccccc2)s1	none
CCOC(=O)c1c(NC(=O)c2sc3cc(C)ccc3c2Cl)sc2c1CCCC2	none
CCC(C)NCCOCCOc1ccc(Cl)cc1Br (stereo unspecified)	none
COC(=O)C(C)Oc1cc(OC(C)C(=O)OC)c2c3c(c(=O)oc2c1)CCC3 (stereo unspecified)	TEAD-YAP inh 44.0
Cc1ccc(N/C(N)=N/c2nc(C)cc(C)n2)cc1	none
Clc1ccc(OCCN2CCOCC2)c(Br)c1	none
Cc1cc(C)n2c(SCC(=O)Nc3sc(C)c(C)c3C#N)nnc2n1	none
CCOC(=O)CCNC(=O)N1CCCC(CCC(=O)N(C)CCc2ccccn2)C1 (stereo unspecified)	none
CC1=NN(c2ccccc2)C(=O)C1C(c1ccc([N+](=O)[O-])cc1)C(C#N)C#N (stereo unspecified)	none
CCSc1nnc(NC(=O)[C@@H](NC(=O)c2ccc(C)cc2)C(C)C)s1	none
Cn1c2ccccc2n2cc(-c3ccccc3)nc12	none
CC1=NN(c2ccc(C(=O)O)cc2)C(=O)/C1=C\c1ccc([N+](=O)[O-])o1	MITF primary 71
COc1cc(/C=C/C(=O)OCC(=O)N(C(C)C)C(C)C)ccc1O	none
O=c1[nH]c(=S)n(-c2ccccc2)c(O)c1/C=C1\C=CC=N1	none
CCCNc1nc(-c2ccc(N3CCN(C)CC3)cc2)nc2c1ncn2-c1ccsc1	none
Cc1cc(C)c(S(=O)(=O)Nc2ccc(O)c(C(C(=O)OC(C)C)C(=O)C(F)(F)F)c2)c(C)c1 (stereo unspecified)	none
CC(C)[C@@H](CO)Nc1ccc2ncc(-c3ccc(N)cc3)n2n1	FBW7 act 16.7
O=C(N/N=C/c1ccc(O)cc1)c1cc(O)c(O)c(O)c1	MITF primary 59
O=c1c(-c2ccc(O)cc2)coc2cc(OC3OC(CO)C(O)C(O)C3O)ccc12 (stereo unspecified)	TEAD-YAP inh 53.9
CCc1cc(OCCCN2CCNCC2)ccc1Cl	none
COc1cc(CNc2ccc(N(C)C)cc2)ccc1OCC(=O)NC(C)(C)C	TEAD-YAP inh 36.8
CCOc1cc(C(Nc2cc(C)ccn2)c2ccc3cccnc3c2O)ccc1OCc1ccccc1 (stereo unspecified)	TEAD-YAP inh 80
N#C/C(=C\c1cccs1)c1nc2c(s1)CCCC2	none
O=C(CN1C(=O)/C(=C\c2cccc(Cl)c2)Sc2ccccc21)NCc1cccnc1	none
COc1ccc(CCNc2ncnc3sccc23)cc1OC	TEAD-YAP inh 56
COc1ccc(-c2cc3nc(C)c(C)c(N4CCCC4)n3n2)cc1OC	none
Cc1cccc(Oc2nc3ccccn3c(=O)c2/C=C(\C#N)C(=O)N2CCOCC2)c1C	TEAD-YAP inh 42.0
CCc1nc(C)cn1S(=O)(=O)c1ccc(F)cc1	none
O=C(N/N=C/c1cc(Br)ccc1O)c1cccs1	TEAD-YAP inh 39.7
CC(C)n1c(-c2ccc(N3CCN(C)CC3)cc2)nc2c(NCc3ccccc3)ncnc21	none
Cc1cc(C)c2nc3sc(C(=O)N4CCOCC4)c(N)c3cc2c1	TEAD-YAP inh 36
COc1ccc(-c2cc(NCCc3ccc(O)cc3)ncn2)cn1	none
Cc1cc(=O)[nH]c2nnc(SCC(=O)NCc3ccc4c(c3)OCO4)n12	none
O=C(CSc1nc2[nH]ncc2c(=O)[nH]1)N1CCCCCC1	none
